According to PubChem BioAssay (NCI):
The panel holds about 79,000 compounds, 15% with a hit somewhere; the sample as a whole holds those more often. Values without a mark were called inactive. Active and inactive are the calls of the source. Rule as the data show it: active = growth inhibition above about 70%; inactive = the rest.

Assay: NCI Yeast Anticancer Drug Screen. Data for the bub3 strain (AID 167)
Settings: S. cerevisiae bub3 mutant strain, at 5.0 µM (retest, dose inferred, filed as 0.5), active compounds read high
Method in brief: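 Screening used yeast with an engineered genetic alteration affecting cell cycle control. Compound-exposed cultures were compared with vehicle cultures, and reduced growth was taken as inhibition.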

| SMILES | growth inhibition |
| --- | --- |
| CCOc1ccccc1/C=C1\NC(=O)N(/C=C2\C(=O)Oc3ccccc3C2=O)C1=O | -4% |
| CC(NNC(=S)N1CCCC1)c1ccc2ccccc2n1 (stereo not given) | 7% |
| N#Cc1c(-c2ccc(Cl)cc2)c(C#N)c(=O)n(NS(=O)(=O)c2ccccc2)c1S | 50% |
| CC(C)/C=C1\CCOC1=O | -3% |
| c1ccc(Nc2nnc3nc(-c4ccccc4)c(-c4ccccc4)nn23)cc1 | 6% |
| O=C(NC(c1ccccc1)N1CCOCC1)c1ccccc1 (stereo not given) | -3% |
| N[C@@H]1CCCC[C@@H]1N.O=C([O-])CN(CP(=O)([O-])[O-])CP(=O)([O-])[O-].[Pt+2] | 5% |
| C/C=C\C(/C=C/C)(C(=O)OCCN(C)C)C(/C=C\C)(/C=C/C)C(=O)OCCN(C)C (stereo not given) | 2% |
| COc1ccc(CCNC(=S)/N=C\C(C(=O)c2ccccc2)=C(\O)c2ccccc2)cc1OC | 0% |
| Cc1ccccc1C1SCc2nc3ccccc3n21 (stereo not given) | -4% |
| O=C(Nc1ccc(Cl)cc1)Nc1nnc(/C=C/c2ccc(Cl)c(Cl)c2)o1 | -44% |
| Cc1c(CCCl)c(N=[N+]=[N-])n2c(nc3ccccc32)c1C#N | 23% |
| O=C(OCCCC(C(=O)c1ccccc1)=P(c1ccccc1)(c1ccccc1)c1ccccc1)c1ccccc1 | 14% |
| O=C(c1ccccc1)c1ccc(Cl)cc1 | -42% |
| O=C1C(C(O)(C(F)(F)Cl)C(F)(F)Cl)CCCC1C(O)(C(F)(F)Cl)C(F)(F)Cl (stereo not given) | 35% |
| CCN(CC)C(=S)N=Nc1c(O)[nH]c2ccccc12 | 76% (active) |
| c1csc(-c2nnc(C34CC5CC(CC(C5)C3)C4)o2)c1 | -10% |
| C/C(O)=C(/C=N/C(=S)Nc1ccc(S(N)(=O)=O)cc1)C(=O)Nc1ccccc1C | -13% |
| CC(C)(Oc1ccc(-c2cccc3ccccc23)cc1)C(=O)O | 13% |
| CCc1scc(C)[n+]1CC(=O)c1cccc([N+](=O)[O-])c1 | 12% |

| SMILES | growth inhibition |
| --- | --- |
| O=C1CCC(C(c2ccccc2)(c2ccccc2)c2ccccc2)CC1=O (stereo not given) | -3% |
| Clc1ccc(C2SCc3nc4ccccc4n32)cc1Cl (stereo not given) | 7% |
| OC(CBr)c1c(Br)ccc2ccccc12 (stereo not given) | -1% |
| O=C1OC(c2cccc(Cl)c2)Sc2ccccc21 (stereo not given) | 26% |
| c1ccc(N2CCN(c3ccccc3)C2Cc2c[nH]c3ccccc23)cc1 | 61% |
| CC(=O)c1sc(Nc2ccc(Cl)c(Cl)c2)nc1C | 1% |
| Cc1ncn(-c2ccccc2O)c1C | -3% |
| C[n+]1c(/C=C/c2ccc(N3CCCC3)cc2)sc2ccccc21 | 46% |
| COc1ccc(-c2c(C#N)c(S)n(NS(=O)(=O)c3ccc(C)cc3)c(=O)c2C#N)cc1 | 58% |
| N#Cc1c(-c2ccc(Cl)c(Cl)c2)c(-c2ccc(Cl)c(Cl)c2)nn(CCO)c1=O | 43% |
| NCc1ccc(O)c(O)c1O | -2% |
| C[CH2][Sn]([CH2]C)([O]C(=O)c1cc(OC)c(OC)c(OC)c1)[O][Sn]([CH2]C)([CH2]C)[O]C(=O)c1cc(OC)c(OC)c(OC)c1 | 36% |
| C=CCNCCC1CCCCCC1 | 7% |
| Cc1ccc(/C=C/C(=O)/C=C/c2ccc(C)o2)o1 | 47% |
| CCCC(=O)c1cc(O)c(O)c(CN(C)Cc2cc(Cl)cc(C)c2O)c1O | -7% |
| COC(=O)/C(C#N)=C/c1cc(OC)c(O)cc1Br | 46% |
| O=C(/C=C/c1ccccc1)CCN1CCOCC1 | 35% |
| c1cc2c(c3c1CN(C1CCCCC1)CO3)OCN(C1CCCCC1)C2 | 5% |
| CSc1nc2ccccc2s1 | -3% |
| CC1(C)CC(=O)C(CSC(=O)c2ccccc2)=C(O)C1 | -2% |
